Experimental data as given in PubChem BioAssay (NCATS).
Results filed as inconclusive are left out. Activity calls are given as the source filed them. The call rests on the fitted dose curve; in most records, active means well fitted curve in the direction sought with a large enough effect; inconclusive means small, poorly fitted or top-dose-only effect, or another doubt; inactive means no such curve, though single readings can be large; an effect the other way counts as inactive or inconclusive.

Key:
[1] = qHTS to identify inhibitors of the type 1 interferon - major histocompatibility complex class I in skeletal muscle: primary screen against the NCATS Pharmaceutical Collection (AID 1347407);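 further: luminescence of HiBiT knocked into endogenous HLA-B as interferon-induced MHC class I level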
Procedure, shortened: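 HLA-B HiBiT myoblasts, dexamethasone-free growth medium + 4 ng/ml IFN-b; compounds pinned 1 h after seeding, […] from 46 uM; 24 h, 37 C, 5% CO2; lytic HiBiT detection, 10 min RT, luminescence.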

[2] = target: Protein phosphatase 1D (Homo sapiens) (UniProt O15297); experiment: RapidFire Mass Spectrometry qHTS Assay for Modulators of WT P53-Induced Phosphatase 1 (WIP1) (AID 1347424);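 further: amount of dephosphorylated VEPPL-S-QETFS peptide product formed by WIP1; series mostly up to about 63 µM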
Chain of Protein phosphatase 1D (Homo sapiens) (O15297 whole entry, looked up): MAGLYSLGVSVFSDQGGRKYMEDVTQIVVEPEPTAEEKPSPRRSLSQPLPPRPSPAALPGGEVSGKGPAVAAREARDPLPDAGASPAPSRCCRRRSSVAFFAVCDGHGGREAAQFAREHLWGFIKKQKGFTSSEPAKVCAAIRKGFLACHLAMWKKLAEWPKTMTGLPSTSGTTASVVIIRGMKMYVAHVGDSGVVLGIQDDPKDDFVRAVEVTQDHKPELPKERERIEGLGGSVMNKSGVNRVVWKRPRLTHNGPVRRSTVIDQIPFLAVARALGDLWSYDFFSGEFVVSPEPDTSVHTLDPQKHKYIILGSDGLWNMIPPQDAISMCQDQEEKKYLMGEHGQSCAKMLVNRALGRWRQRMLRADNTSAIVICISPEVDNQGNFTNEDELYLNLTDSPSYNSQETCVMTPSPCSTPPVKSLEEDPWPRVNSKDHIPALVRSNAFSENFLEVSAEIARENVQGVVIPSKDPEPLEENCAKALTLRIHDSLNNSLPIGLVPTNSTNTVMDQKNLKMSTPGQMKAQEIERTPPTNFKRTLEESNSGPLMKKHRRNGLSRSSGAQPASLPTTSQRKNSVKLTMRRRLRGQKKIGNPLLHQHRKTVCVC
Procedure, shortened: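 10 nM WIP1 + cpd, 1 h RT; + 2 uM VEPPL-pS-QETFS, 5 min RT; stop 0.5% formic acid; labelled product standard 1 uM; RapidFire MS. Buffer 50 mM Tris pH 7.5, 30 mM MgCl2, 1 mM TCEP.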

[3] = target: Protein phosphatase 1D (Homo sapiens) (UniProt O15297); experiment: Rhodamine-PBP qHTS Assay for Modulators of WT P53-Induced Phosphatase 1 (WIP1) (AID 1347425)
Procedure, shortened: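 Steps: enzyme with Rh-PBP sensor and compounds, room-temperature incubation of 1 hr, baseline read, addition of VEPPL-pS-QETFS (10 uM final), kinetic fluorescence reads at 525/598 nm. Activity equals final minus baseline signal.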

[4] = Primary qHTS for inhibitors of La Crosse Virus (LACV) - induced cell death in SH-SY5Y cells (AID 1508616);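 further: top concentration of the series differs between compounds; higher means more rescue of cells from virus-induced death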
Procedure, shortened: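 Luminescent ATP readout (ATPLite 1step, 5 min room temperature) measured rescue from LACV-induced death after 6 days of infection at 0.01 MOI; normalized to infected DMSO wells and uninfected DMSO wells.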

[5] = target: Calcium and integrin-binding protein 1 (Homo sapiens) (UniProt Q99828); experiment: Primary qHTS for Identification of Calcium Integrin Binding Protein 1 (CIB1) Competitor (AID 1508620);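 further: GST tagged CIB1 binding a fluorescein labelled alphaIIb integrin peptide tracer; top concentration of the series differs between compounds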
Chain of Calcium and integrin-binding protein 1 (Homo sapiens) (Q99828 whole entry, looked up): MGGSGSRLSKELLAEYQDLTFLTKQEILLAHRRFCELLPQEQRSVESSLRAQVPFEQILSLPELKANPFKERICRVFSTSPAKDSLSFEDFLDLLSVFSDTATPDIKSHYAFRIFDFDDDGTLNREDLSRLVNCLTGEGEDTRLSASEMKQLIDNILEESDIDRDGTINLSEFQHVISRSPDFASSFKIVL
Procedure, shortened: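 CIB1-GST (1 uM final) and compound incubated 15 min at room temperature before adding FITC-alphaIIb peptide tracer (100 nM final). Competition for binding read by fluorescence polarization (ex 480, em 540) after another 15 min at room temperature.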

[6] = qHTS to identify inhibitors of the type 1 interferon - major histocompatibility complex class I in skeletal muscle: primary screen against the NCATS Mechanism Interrogation Plate v5.0 (MIPE) Libary (AID 1347411); further: nearly all actives have a fitted effect of over 65% in size
Text: Assay Submitter (PI): Travis B. Kinder Ph.D. & James Inglese Ph.D.
Assay Development and Screening Technology Laboratory (ADST)
National Center for Advancing Translational Sciences (NCATS), Rockville, MD
National Institute of Health (NIH), Bethesda, Maryland
Idiopathic inflammatory myopathies, collectively referred to as myositis, are a group of rare autoimmune diseases characterized by skeletal muscle inflammation, weakness, and usually accompanied by systemic pathologies of the skin, lungs, or vasculature. Current immunosuppressive therapies and glucocorticoids are often not curative and are accompanied by harsh side effects, especially in children with juvenile myositis. We initiated a drug repurposing and development program to identify more targeted, less toxic therapeutics to treat myositis. Although its cause is not known, muscle from a subset of patients have an abundance of the inflammatory type 1 interferon (IFN) and a down-stream product major histocompatibility complex class I (MHC class I), which are both thought to contribute to damage and weakness. We conducted quantitative high throughput screening on 6,576 compounds (4,679 unique) through a series of cell-based assays to identify those that inhibit the IFN-stimulated expression of MHC class I in muscle precursor cells (myoblasts). The compound identification and evaluation strategy utilized a primary screen with reporter-tagged MHC class I in genome-engineered myoblasts, ATP content counter screen for viability, HLA-ABC immunofluorescence secondary screen, and HLA-B RT-qPCR tertiary screen.
The primary screen utilized CRISPR/Cas9 genome-engineering of immortalized human myoblasts, C25cl48, where a pro-luminescent reporter HiBit was fused to the C-terminus of endogenous MHC class I allele HLA-B*08:01 (HLA-B HiBit myoblasts). HiBit is an 11 amino acid fragment of NanoLuc luminescent reporter (Promega Corporation), and when complexed to the larger LgBit fragment, the reconstituted enzyme produces light in the presence of furimazine substrate (Schwinn et al., 2018). Briefly, HLA-B HiBit myoblasts were plated into 1536-well plates, treated with 4.0 ng/ml human IFN-beta and 2,480 compounds from the NCATS Mechanism Interrogation Plate v5.0 (MIPE5.0) in an 11-point, 1:3 titration with a high final concentration of 46 uM. After 24 hrs of treatment, cells were assayed by Nano-Glo HiBiT Lytic Detection System (Promega) and luminescence measured by a ViewLux 1430 Ultra HTS (Perkin Elmer).
Schwinn MK, Machleidt T, Zimmerman K, Eggers CT, Dixon AS, Hurst R, Hall MP, Encell LP, Binkowski BF, Wood K V. 2018. CRISPR-Mediated Tagging of Endogenous Proteins with a Luminescent Peptide. ACS Chem Biol 13:467-474. doi:10.1021/acschembio.7b00549
PROTOCOL TABLE (as described by Inglese et al., 2007)
SEQUENCE No. (e.g., 1, 2, 3, etc.); […] (e.g., Cells, Incubation, Reagent, etc.); VALUE; DESCRIPTION
1a; Cells; 5 uL; Use a Multidrop Combi (Thermo Scientific) to seed 300 cells/well into 24 Greiner 1536 well white/solid bottom, high base, TC plates in 5 ul/well of iHSKM growth medium (GM) without dexamethasone into columns 1+2. Add metal lids with gas-exchange holes
1b; Cells; 5 uL; Use a Multidrop Combi (Thermo Scientific) to seed 300 cells/well into 24 Greiner 1536 well white/solid bottom, high base, TC plates in 5 ul/well of iHSKM GM without dexamethasone + 4 ng/ml IFN-b into columns 3 - 48. Add metal lids with gas-exchange holes
2; Incubate; 1 hr; Incubate at 37 C, 5% CO2, 95% RH
3; Compounds; 23 nl; Use Pin Tool (Wako) to transfer DMSO control, ruxolitinib IFN-b inhibitor control [High Concentration = 80 uM final, 16-pt, 1:2 in duplicate], and library compounds in DMSO
4; Incubate; 24 hrs; Incubate at 37 C, 5% CO2, 95% RH
5; Dispense; 2.5 ul; Use BioRAPTR FRD (Beckman Coulter) to add HiBit lytic reagent
6; Incubate; 10 min; Incubate in the dark at ambient temperature for lysis
7; Detector; 5 sec; Measure luminescence with ViewLux 1430 Ultra HTS (Perkin Elmer). […]

Measured: outcome

CCCNC(C)C(=O)Nc1c(C)csc1C(=O)OC (centres undefined)
not listed: [6]
inactive: all other assays above

COc1ccc(NS(=O)(=O)c2ccc(N)cc2)nn1
inactive: [1] | [2] | [3] | [4]

CC(C)=CCC/C(C)=C/CO
not listed: [6]
inactive: all other assays above

Nc1ccncc1N
inactive: [1] | [2] | [3] | [4]

O=C1CC[C@@H](C(=O)O)N1
inactive: [1] | [2] | [3] | [4]

CC1(c2ccccc2)OC(C(=O)O)=CC1=O (centres undefined)
not listed: [6]
inactive: all other assays above

C=CCNC(N)=S
inactive: [1] | [2] | [3] | [4]

Cc1c(C)c2c(c(C)c1OC(=O)c1cccnc1)CC[C@@](C)(CCC[C@H](C)CCC[C@H](C)CCCC(C)C)O2
not listed: [6]
inactive: all other assays above

O=C(O)/C=C/c1ccc(Cn2ccnc2)cc1
not listed: [4]
inactive: all other assays above

CCOc1ccccc1O[C@H](c1ccccc1)[C@H]1CNCCO1
not listed: [6]
inactive: all other assays above

Nc1ccc(S(=O)(=O)c2ccc(N)cc2)cc1
inactive: [1] | [2] | [3] | [4]

O=S1(=O)OC(c2ccc(O)cc2)(c2ccc(O)cc2)c2ccccc21
inactive: [1] | [2] | [3]

C=CCSCC1Nc2cc(Cl)c(S(N)(=O)=O)cc2S(=O)(=O)N1 (centres undefined)
not listed: [6]
inactive: all other assays above

C/C=C/C(=O)N(CC)c1ccccc1C
inactive: all assays above
